Rows were chosen to be rich in hits. Some 11% of all compounds tested hit in one or more screens of this group.
Sfp PPTase inh: qHTS Assay for Inhibitors of Bacillus subtilis Sfp phosphopantetheinyl transferase (PPTase) | Biochemical Sfp PPTase activity, qHTS | Potency, µM, inactives show largest response in the series, negative = inhibition, most hits filed as inhibitors | hit rate 3.5% among 310,000;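 also: the enzyme is Sfp with the accession as filed and its product quenches rhodamine fluorescence; potency is read from the fitted curve at half-maximal effect; 0% = enzyme reaction without inhibitor and -100% = no enzyme wells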
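Compounds were incubated with enzyme (final 15 nM) for 15 min at room temperature before substrate addition started the reaction. Fluorescence at 525 nm excitation, 598 nm emission was recorded immediately and after 30 minutes.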
Tau ThT inhib: qHTS for Inhibitors of Tau Fibril Formation, Thioflavin T Binding | Microtubule-associated protein tau (Homo sapiens), P10636 | recombinant tau K18 P301L, heparin-induced fibrillization, ThT fluorescence | Potency, µM (top dose mostly 57.4 µM), for the others: at the highest dose activity, negative = inhibition, actives largely listed as inhibitors | hit rate 2.1% among 270,000; also: potency is read from the fitted curve at half-maximal effect; nearly all actives have a fitted effect of over 55% in size
Target sequence (P10636 561-689 P618L limits assumed): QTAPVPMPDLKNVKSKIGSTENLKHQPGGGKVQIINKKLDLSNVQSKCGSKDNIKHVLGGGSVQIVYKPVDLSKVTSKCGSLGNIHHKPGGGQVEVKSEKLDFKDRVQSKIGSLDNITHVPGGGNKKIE
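Fibril formation assay: tau K18 P301L at 15 uM with trace Alexa 594 label, heparin inducer 20 uM, pH 7 sodium acetate buffer, 37 C for 6 hr; endpoint ThT signal.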
FBPA coupling cs: qHTS Assay for Inhibitors of Fructose-1,6-bisphosphate Aldolase from Giardia Lamblia: Coupling assay counterscreen; activity change, negative = inhibition, % at 58.2 µM, hits read low; coupling enzyme system counterscreen, AmpLite Red fluorescence; hit rate 0.67% among 290,000; in the data active = activity change below about -30%
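Coupling enzymes only (glyceraldehyde-3-phosphate) + compound, at 57.5 uM final, 10 min RT; add substrate/coupling/AmpLite Red mix, 20 min RT; fluorescence ex 525/em 598 nm. Actives flag coupling-system interference.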
Tau fluor counter: Counterscreen qHTS for Inhibitors of Tau Fibril Formation, Fluorescence Polarization. tau K18 P301L Alexa594 fluorescence, heparin fibrillization. Potency, µM (highest dose often 57.7 µM), inactives show at the highest dose activity change, negative = decrease. hit rate 0.93% among 280,000; also: potency is read from the fitted curve at half-maximal effect; nearly all actives have a fitted effect of over 55% in size
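Human tau K18 P301L (15 uM unlabeled, 0.24 uM Alexa 594-labeled) in 100 mM sodium acetate pH 7 with 20 uM heparin, 6 hr at 37 C. ThT 30 uM added, 1 hr ambient; Alexa 594 FP and total fluorescence read at 555/632 nm.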
Tau FP inhib: qHTS for Inhibitors of Tau Fibril Formation, Fluorescence Polarization | K18 P301L tau heparin fibrillization, Alexa594 FP, 6 h | Microtubule-associated protein tau (Homo sapiens), P10636 | Potency, µM (doses to about 57.7 µM), without a hit: top-dose activity, negative = inhibition, usual class: inhibitors | hit rate 0.39% among 280,000; also: potency is read from the fitted curve at half-maximal effect; nearly all actives have a fitted effect of over 55% in size
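Recombinant K18 P301L […], labeled with Alexa 594 at 0.24 uM over 15 uM unlabeled; heparin inducer 20 uM final; 37 C, 6 hr; FP endpoint.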
G9a block: qHTS Assay for Inhibitors of Histone Lysine Methyltransferase G9a. G9a H3K9 monomethylation, AlphaScreen, 2 h. hit rate 8.8% among 350,000. Potency, µM (highest dose often 102 µM), inactives show at the top dose activity, negative = inhibition, usual class: inhibitors; also: potency is read from the fitted curve at half-maximal effect; nearly all actives have a fitted effect of over 75% in size
Target sequence (Q96KQ7 913-1193 limits assumed): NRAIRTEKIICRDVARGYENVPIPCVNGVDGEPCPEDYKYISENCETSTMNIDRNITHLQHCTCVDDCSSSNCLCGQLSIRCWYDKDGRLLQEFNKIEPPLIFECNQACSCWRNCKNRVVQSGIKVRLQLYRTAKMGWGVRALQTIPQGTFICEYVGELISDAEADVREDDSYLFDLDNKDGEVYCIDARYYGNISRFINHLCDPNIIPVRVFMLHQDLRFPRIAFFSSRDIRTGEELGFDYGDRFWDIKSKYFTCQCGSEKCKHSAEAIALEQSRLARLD
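AlphaScreen read-out: biotin-H3K9 peptide (500 nM) methylation by 20 nM enzyme with 20 uM SAM, 2 h at room temperature after 15 min compound preincubation; anti-monomethyl H3K9 antibody plus donor/acceptor beads, 10 min dark.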
Numbers without * were called inactive; ! = not active in a repeat; [ ] = dose if it differs, or a comment. Unless noted, calls follow the shape of the dose curve; as a rule, active = well fitted curve in the direction sought with a large enough effect; inconclusive = small, poorly fitted or top-dose-only effect, or another doubt; inactive = no such curve, though single readings can be large; an effect the other way counts as inactive or inconclusive. Unless noted, % is scaled to controls: 0 for no effect and ±100 for the full control effect.

What do the screens show for `Cc1ccc(-n2nc(C(=O)N3CCN(c4cccc(C(F)(F)F)c4)CC3)c3c4ccccc4n(C)c3c2=O)cc1`?
Tau ThT inhib: 6.2%; Tau fluor counter: -4.1%; Tau FP inhib: -12.7%; G9a block: -13.3%[59 µM]

What do the screens show for `CCC(C)n1c(=N)c(C(=O)NCc2ccccc2)cc2c(=O)n3cc(C)ccc3nc21` (centres undefined)?
Tau ThT inhib: 2.2%; Tau fluor counter: -1.7%; Tau FP inhib: -0.5%; G9a block: 7.4%[59 µM]

Results for CC1CC2(CCCCC2)N2C(=O)C(=O)c3cccc1c32 (centres undefined) ?
Sfp PPTase inh: 6.2%; Tau ThT inhib: inconclusive; FBPA coupling cs: 3.4; Tau fluor counter: -2.0%; Tau FP inhib: 1.4%; G9a block: 70.8µM*

What do the screens show for `CN(C(Cc1ccc(OS(=O)(=O)c2cccc3cnccc23)cc1)C(=O)N1CCN(c2ccccc2)CC1)S(=O)(=O)c1cccc2cnccc12` (centres undefined)?
Sfp PPTase inh: 8.0%; Tau ThT inhib: 0.6%; Tau fluor counter: -11.5%; Tau FP inhib: 9.5%; G9a block: 15.8µM*!

How did COc1ccc(-c2nc(-c3ccccc3)nc(N3CCN(C)CC3)c2C#N)cc1 do in these assays?
Sfp PPTase inh: 1.1%; Tau ThT inhib: -4.9%; FBPA coupling cs: -3.5; Tau fluor counter: -9.0%; Tau FP inhib: -6.8%; G9a block: -7.9%

How did CCCCN(C(=O)c1cc2c(s1)CCC2)c1c(N)n(CC(C)C)c(=O)[nH]c1=O do in these assays?
G9a block: 2.5%[12.7 µM]

What do the screens show for `Cc1ccc(S(=O)(=O)c2nc(C)oc2NCc2ccccc2)cc1`?
Sfp PPTase inh: inconclusive; Tau ThT inhib: -17.3%; FBPA coupling cs: 0.0; Tau fluor counter: 2.2%; Tau FP inhib: 3.7%; G9a block: 8.91µM*

How did COc1ccc(C(Nc2ccccn2)c2oc(CO)cc(=O)c2O)cc1 (centres undefined) do in these assays?
Sfp PPTase inh: inconclusive; Tau ThT inhib: inconclusive; FBPA coupling cs: -17.0; Tau fluor counter: 4.7%; Tau FP inhib: 14.4%; G9a block: 1µM*

Results for CCCCN(CCCC)CCNC(=O)c1cn(C)c2ccc(S(=O)(=O)N3CCCC3)cc2c1=O ?
Sfp PPTase inh: 2.1%; Tau ThT inhib: 2.7%; Tau fluor counter: -1.0%; Tau FP inhib: -2.5%; G9a block: 16.7%[59 µM]

How did O=C(NCc1ccc(Cl)cc1)C(=O)Nc1nccs1 do in these assays?
Sfp PPTase inh: -8.9%; Tau ThT inhib: 0.2%; FBPA coupling cs: -0.6; Tau fluor counter: -5.3%; Tau FP inhib: -0.8%; G9a block: 50.1µM*

What do the screens show for `O=C(CN1CCN(C(=O)C2CCCO2)CC1)Nc1ccc(Br)cc1` (centres undefined)?
Sfp PPTase inh: 8.1%; G9a block: inconclusive

Results for C=CCc1cccc(CNc2nc3ccccc3n2CCC)c1O ?
Sfp PPTase inh: 10.6%; Tau ThT inhib: -16.0%; FBPA coupling cs: -1.2; Tau fluor counter: 14.1µM*[quencher]; Tau FP inhib: 13.2%; G9a block: 7.7%[12.7 µM]

How did CCOC(=O)C1=C(C(C)=O)C(c2cccnc2)C(C#N)=C(N)O1 (centres undefined) do in these assays?
Sfp PPTase inh: -17.3%; Tau ThT inhib: -14.5%; FBPA coupling cs: -33.7*; Tau fluor counter: 0.6%; Tau FP inhib: -8.6%; G9a block: -4.2%[12.7 µM]

Results for COc1ccc(CNc2ncc(-c3ccc(F)cc3)n2C)c2ccccc12 ?
Sfp PPTase inh: -22.4%; FBPA coupling cs: 2.3; G9a block: 10µM*

Results for Cc1ccc2nc(NC(=O)CCCc3nc4ccccc4s3)sc2c1 ?
Sfp PPTase inh: -21.7%; Tau ThT inhib: inconclusive; FBPA coupling cs: -0.6; Tau fluor counter: inconclusive; Tau FP inhib: -13.2%; G9a block: inconclusive

How did CCOCCCNC(=S)NCCCNc1nc2c(C)c(C)ccc2cc1C#N do in these assays?
Sfp PPTase inh: inconclusive; Tau ThT inhib: inconclusive; FBPA coupling cs: -6.9; Tau fluor counter: -27.3%; Tau FP inhib: 4.9%; G9a block: 56.2µM*

Assay outcomes as filed in PubChem BioAssay.
